From the OligoGym collection

Target: FMNL2
Assay: pooled miR-30 sensor sort-seq; sequence = guide strand
Conditions: shRNA
Also: reference of the scale not given here.

Sequence | sensor-assay potency score (higher = more potent)
TTCTGCAATTAACTCTTGCTGC | -0.158
TTGAGTATTTGCATCTTTGTAG | 0.305
TTATATGCTTTCACAAACCGGA | -0.533
TTCTTCTTTTTCTTTGACCATT | -1.21
TACAATATTAATAAACTGCATA | -0.855
TAGACTGTCTTTGAATTGCTTC | 0.088
TTATCTTTAACTTGTCGTCTTC | 0.239
TAATTCTGCAATTAACTCTTGC | -0.103
TTCCATGAGAGCTTGTTCCTGC | 0.908
TTTCTCTAGCTCATGAATCTTT | -0.357
TAGCTTTACATATTTCATCAGC | -0.662
TTATAGAGACAGATGCTGCTAT | 0.344
